From PubChem BioAssay
Vaccinia pol inh = vaccinia E9 polymerase processive synthesis inhibitors, primary screen, biochemical, absorbance. normalized absorbance, % (test concentration not listed). in vitro processive DNA synthesis, absorbance read-out; stronger effect = lower value. 46,000 compounds, 0.94% hits. AID 493162, 2011; in the data active = normalized absorbance mostly below about 85%, no sharp cut-off; inactive = mostly above about 86%
Active calls of the source: *; ! = not confirmed by another sample. This excerpt belongs to a sample that is enriched for hits.

SMILES | Vaccinia pol inh
CC(/C=C1\SC(=S)N(CCC(=O)NC2CCCCC2)C1=O)=C\c1ccccc1 | 100
COc1ccc(-n2nc3c(c2NC(=O)CCc2ccccc2)CSC3)cc1 | 101
CCOC(=O)Cn1c2ccc(Cl)cc2c2nc3ccccc3nc21 | 109
Cc1cccc(NC(=O)Nc2cccc(C)c2)c1 | 105
CCC(=O)O[C@H]1[C@H](O[C@@H]2[C@@H](C)[C@H](O[C@H]3C[C@@](C)(OC)[C@@H](O)[C@H](C)O3)[C@@H](C)C(=O)O[C@H](CC)[C@@](C)(O)[C@H](O)[C@@H](C)C(=O)[C@H](C)C[C@@]2(C)O)O[C@H](C)C[C@@H]1N(C)C | 95
OC(CNCCc1ccccn1)C(F)(F)F (configuration not stated) | 106
Cn1nnnc1SCC1=C(C(=O)O)N2C(=O)C(NC(=O)C(OC=O)c3ccccc3)C2SC1 (configuration not stated) | 99
Cc1c(N=CC2CCCN3CCCCC23)c(=O)n(-c2ccccc2)n1C (configuration not stated) | 100
O=C(O)CC(c1ccco1)N1Cc2ccccc2C1=O (configuration not stated) | 96
CCN(C(=O)C1Cc2ccccc2CN1S(=O)(=O)c1ccc(F)cc1)c1ccccc1 (configuration not stated) | 88
CC(C)(C)NC1c2cccc3cccc(c23)C1NS(=O)(=O)c1ccccc1 (configuration not stated) | 100
c1ccc(CCNc2nc3ccccc3s2)cc1 | 101
COC(=O)c1ccccc1NC(=O)C(C)N1c2cccc3cccc(c23)S1(=O)=O (configuration not stated) | 106
O=C(NC(=S)n1nnc2ccccc21)c1ccccc1 | 109
CC(=O)Oc1c(Sc2ccccc2)c(C)nn1-c1ccccc1 | 77*
CCSC1=C(C#N)C(=O)NC(CO)S1 (configuration not stated) | 96
O=C(O)C1C2CC=CC2c2cc(Cl)cc3c2N1CC1CC=CC31 (configuration not stated) | 100
COc1ccc(C(=O)CNC2=NCCC2)cc1 | 96
Cc1ccccc1OCC(=O)OCC(=O)Nc1cccc(Br)c1 | 100
C/C(=N\N1C(=O)CC(=O)NC1=S)c1ccc(Cl)cc1 | 99
COc1ccc2c(c1)[C@@]1(C)CCC[C@](C)(CO)C1CC2 (some centres not stated) | 100
Cc1ccc2c(c1)c1nc3ccccc3nc1n2CC(=O)O | 75
O=C(CCNc1ccccc1)n1c(=O)oc2ccccc21 | 89
CN(C)S(=O)(=O)c1ccc(C(=O)Nc2nccs2)cc1 | 97
O/N=C/c1cccs1 | 124
SMILES | Vaccinia pol inh
O=C(c1ccsc1)N1CC=C(c2ccccc2)CC1 | 110
CN(Cc1ccccc1)C(=O)c1cccn2c(=O)c3c4c(sc3nc12)CCCC4 | 103
O=C1NC(=S)N/C1=C\c1ccco1 | 100
O=C(O)c1cc(-c2cccs2)nc2ccccc12 | 91
O=C1c2cccc3cccc(c23)C(=O)N1c1ccc(O)cc1 | 96
Cc1cc(NC(c2ccccn2)c2c(C)[nH]c3ccccc23)no1 (configuration not stated) | 102
O=C(O)Cn1c2c(c3ccccc31)CSc1ccc(Cl)cc1-2 | 71*
CCOC(=O)c1ccc(NC(=O)c2ccc(Cl)cc2)cc1 | 99
CN1C(=O)/C(=C2\SC(=S)N(C3CCS(=O)(=O)C3)C2=O)c2cc(Br)ccc21 (configuration not stated) | 101
Cn1nc(-c2ccccc2)c(/C=N/O)c1Cl | 100
COc1cc(Br)cc(C=Nc2ccccc2)c1O | 111
Oc1c(Br)cc(Br)cc1C=Nc1ccccc1F | 81*
Cc1nc2ccccc2c2oc(C(=O)NCCN3CCN(C)CC3)cc12 | 62*
COc1ccc(CNCc2ccc(N(C)C)cc2)cc1 | 100
O=C(NCCCN1CCCC1)c1cc2c(Cl)nc3ccccc3c2s1 | 33*
COc1ccc2c(c1)c1ccccc1n2C | 67*
CC(C)(CN1CCCCCC1)NS(=O)(=O)c1ccccc1 | 96
FC(F)(F)c1ccc(-c2noc(-c3ccc(Cl)nc3)n2)cc1 | 102
S=c1[nH]c(-c2ccccc2)c(-c2ccccc2)o1 | 62*
CC1NC(=O)C(C#N)=C(SCc2ccccc2)S1 (configuration not stated) | 63*
COc1ccc2[nH]c(O)c(N=O)c2c1 | 100
Cc1ccnc(NC(=O)c2cc(-c3ccc(C)c(C)c3)n[nH]2)c1 | 92
Cc1ccc(NC(=O)c2cc(S(=O)(=O)N3CCCC3)ccc2F)cc1 | 101
COc1ccc(S(=O)(=O)Cc2ccccc2)cc1NC(C)=O | 90
OCCN=C(c1ccc(Cl)cc1)N1CCN(C(=NCCO)c2ccc(Cl)cc2)CC1 | 100
SMILES | Vaccinia pol inh
COc1ccc(SCC(=O)NCc2ccc3c(c2)OCO3)cc1 | 93
CN(C(=O)COC(=O)Cc1ccc(Br)cc1)c1ccccc1 | 102
Cc1ccc2c(c1)c1cccc3c1n2CCN3CCC(N)=O | 63*
CCOC(=O)c1cc(CO)c(C)nc1C | 94
O=C(NCCCN1CCCCC1)c1cc(Sc2ccc(F)cc2)nc2ccccc12 | 101
COc1ccc(CCNc2cc3c(nn2)Oc2ccccc2N3C)cc1OC | 109
CCCCN(C)C(=O)c1cc2c(Cl)nc3ccccc3c2s1 | 101
CCSC1=NC(C)(C)C=C(C)N1 | 118
CN(C)Cc1cc2ccccc2[nH]1 | 100
O=C(CCS(=O)(=O)c1cc(Br)cc2c1N(C(=O)C1CC1)CC2)NC1CCCCCC1 | 104
CC[C@H]1OC(=O)[C@H](C)[C@@H](O[C@H]2C[C@@](C)(OC)[C@@H](O)[C@H](C)O2)[C@H](C)[C@@H](O[C@@H]2O[C@H](C)C[C@H](N(C)C)[C@H]2O)[C@](C)(O)C[C@@H](C)C(=O)[C@H](C)[C@@H](O)[C@]1(C)O | 23*!
NC(=O)c1ccccc1N=c1cc(-c2ccccc2)oc2ccc(Cl)cc12 | 100
CS(=O)(=O)N1CCN=C1SCc1cccc2ccccc12 | 51*
CCOC(=O)c1c2ccc(O)cc2n2ccccc12 | 75*
O=C(O)C1CCN(C(=O)c2ccccc2)CC1 | 101
O=C(/C=C/c1ccco1)Nc1cccc(NC(=O)/C=C/c2ccco2)n1 | 85*
N#CCn1c(=O)n(C2CCCCC2)c(=O)c2cccnc21 | 101
Cc1ccc(-c2nn(CC(=O)N(C)C)c(=O)c3ccccc23)cc1 | 100
CC(CBr)(NS(=O)(=O)c1ccccc1)c1ccccc1 (configuration not stated) | 65*
COc1ccc2c(c1OC)CN(C)CCc1cc3c(cc1C(O)C2)OCO3 (configuration not stated) | 110
COc1ccc2sc(N(CCN(C)C)C(C)=O)nc2c1 | 99
O=C(CNC(=O)c1cccs1)c1ccccc1 | 104
N#Cc1ccc(CSC2=NCCN2)cc1 | 71*
O=C(CN1C(=O)/C(=C\c2ccccc2)Oc2ccccc21)NCCc1ccccc1 | 107
CN(c1ccccc1C(=O)O)S(=O)(=O)c1ccc2c3c(cccc13)C(=O)N2 | 50*
SMILES | Vaccinia pol inh
CC1CC(C)CN(CCCNC(=O)c2cc3c(=O)[nH]c4ccccc4c3s2)C1 (configuration not stated) | 58*
CCc1ccc(N2C(=O)c3ccncc3C2=O)cc1 | 106
CCN(Cc1ccccc1)C(=O)Cn1c(=O)n(C2CCCCC2)c(=O)c2ccccc21 | 100
CC1CN(C(=O)NC23CC4CC(CC(C4)C2)C3)c2cc(Cl)ccc2O1 (configuration not stated) | 102
Cc1nn(-c2ccccc2)c(OC(=O)c2cccs2)c1Sc1ccccc1 | 101
Cc1ccc(/C=C2/SC(=Nc3ccc(O)cc3)NC2=O)o1 | 102
CCOC(=O)c1c(C)n(CC)c2ccc(O)cc12 | 101
Cc1ccc(Oc2ccc(C#N)cc2)c(C)c1 | 118
O=C(O)/C=C/c1ccc(-c2cccc(C(F)(F)F)c2)o1 | 100
Cc1oc(-c2ccc(C(=O)O)cc2)nc1CN1CCCCC1 | 102
COc1ccccc1NC(=O)CSC(=O)c1ccccc1 | 112
